JMJD2E inh = inhibitors of human JMJD2E histone demethylase. JMJD2E catalytic domain, FDH-coupled NADH fluorescence (FDH is formaldehyde dehydrogenase). B2RXH2. AID 2147. Potency, µM (doses to about 57.1 µM), inactives show at the highest dose activity change, negative = inhibition, actives largely listed as inhibitors. actives 1.6% (n = 230,000); active means well fitted inhibition curve with a large enough effect, not every such curve was filed as active; inconclusive means small, poorly fitted or top-dose-only effect, or another doubt; inactive means no such curve, though single readings can be large or run the other way;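 further: potency means the concentration at half of the fitted maximal effect; 0% = wells with enzyme and -100% = buffer wells without enzyme; nearly all actives have a fitted effect of over 50% in size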
Target sequence (B2RXH2 1-337 limits assumed): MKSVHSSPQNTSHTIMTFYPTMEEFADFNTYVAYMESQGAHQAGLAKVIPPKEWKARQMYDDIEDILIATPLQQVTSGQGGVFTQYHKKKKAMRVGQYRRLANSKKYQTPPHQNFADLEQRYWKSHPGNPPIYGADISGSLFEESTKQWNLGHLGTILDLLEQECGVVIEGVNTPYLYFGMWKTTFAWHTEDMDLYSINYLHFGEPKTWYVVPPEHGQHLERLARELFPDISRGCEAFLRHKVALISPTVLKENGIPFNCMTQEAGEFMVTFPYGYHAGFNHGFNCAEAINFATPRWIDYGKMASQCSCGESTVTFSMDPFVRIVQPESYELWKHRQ
HTT cytoprotect = cytoprotection in Huntington HTT-Q103 PC12 cell model. actives 0.14% (n = 230,000). PC12 HTT-Q103 induced, cytoprotection, ATP luminescence, 40 h. Potency, µM (top dose mostly 56.4 µM), for inactives: cytoprotection (ATP increase), hits mostly activators; further: potency means the concentration at half of the fitted maximal effect; % of control where 0% means no effect; nearly all actives have a fitted effect of over 45% in size
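Cells were plated at 1500 per well in phenol red-free DMEM with 5% equine and 5% calf serum. Tebufenozide (100 nM final) and compounds were added, then ATPlite reagent, and luminescence was read.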
Coupling enz = inhibits coupling enzyme system, counter-screen for aldolase hits; activity change, negative = inhibition, % at 58.2 µM, hits read low; coupling enzyme system counterscreen, AmpLite Red fluorescence; actives 0.67% (n = 290,000); in the data active means activity change below about -30%; further: on the % scale 0 is the no-effect control and ±100 the full control effect
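Counterscreen lacking aldolase: glyceraldehyde-3-phosphate coupling-enzyme reagent preincubated 10 min at RT with compound (at 57.5 uM final), then substrate/coupling system with AmpLite Red added; fluorescence read at 525/598 nm after 20 min RT.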
RGS12 GoLoco inh = blocks human Gai1 binding to RGS12 GoLoco peptide, red readout; P63096; Potency, µM (doses to about 61.6 µM), inactives show at the top dose activity, negative = inhibition, hits mostly inhibitors; Gai1:RGS12 GoLoco peptide FP, rhodamine, 10 min; actives 0.44% (n = 230,000); active means well fitted inhibition curve with a large enough effect, not every such curve was filed as active; inactive means no such curve, though single readings can be large or run the other way; further: potency means the concentration at half of the fitted maximal effect; on the % scale 0 is the no-effect control and ±100 the full control effect; nearly all actives have a fitted effect of over 30% in size
VDR inhibitor = inhibitors of human vitamin D receptor | P11473 | Potency, µM, without a hit: max response, negative = inhibition, usual class: inhibitors | AID 504847 | actives 0.93% (n = 400,000) | VDR-SRC2-3 peptide fluorescence polarization, 2 h; further: potency means the concentration at half of the fitted maximal effect; on the % scale 0 is the no-effect control and ±100 the full control effect
Target sequence (P11473 whole entry, looked up): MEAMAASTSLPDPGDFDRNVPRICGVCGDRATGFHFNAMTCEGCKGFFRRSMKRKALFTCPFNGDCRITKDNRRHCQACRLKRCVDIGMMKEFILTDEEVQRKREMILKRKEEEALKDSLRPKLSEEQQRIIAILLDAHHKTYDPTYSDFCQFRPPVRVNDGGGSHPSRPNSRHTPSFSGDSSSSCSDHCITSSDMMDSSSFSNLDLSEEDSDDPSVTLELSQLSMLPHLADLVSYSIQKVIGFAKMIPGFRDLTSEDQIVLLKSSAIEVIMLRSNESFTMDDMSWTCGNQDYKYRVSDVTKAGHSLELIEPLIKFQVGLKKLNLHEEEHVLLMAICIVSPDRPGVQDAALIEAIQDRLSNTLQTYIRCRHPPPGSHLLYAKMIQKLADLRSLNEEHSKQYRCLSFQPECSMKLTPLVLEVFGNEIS
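Reagent solutions, kept cold and dark, are dispensed first; compounds are then pinned in at 23 nl, plates briefly spun, and incubated 2 h at ambient temperature. Inhibition of VDR–SRC2-3 peptide binding is read by fluorescence polarization.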
HttQ103 aggreg = inhibitors of mutant huntingtin aggregate formation in PC12 cells; PC12 HttQ103-GFP aggregates, Acumen cytometry, 40 h; Potency, µM (titrated, usually from 46.1 µM), without a hit: at the highest dose activity change, negative = inhibition, most hits filed as inhibitors; actives 1.1% (n = 220,000); further: potency means the concentration at half of the fitted maximal effect; on the % scale 0 is the no-effect control and ±100 the full control effect; nearly all actives have a fitted effect of over 60% in size
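Multiplexed with ATP-based cell death, this channel scores GFP aggregates in PC12 cells expressing inducible HTTex1-Q103-GFP. Induction used 100 nM tebufenozide; compounds were tested in concentration series.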
Starred values were filed as active, the others as inactive; ? = inconclusive; . = not tested or not shown; ! = a repeat was not active; [ ] = dose if it differs, or a comment. Rows were chosen to be rich in hits. Some 2.3% of all compounds tested hit in one or more screens of this group. Unless noted, the call rests on the fitted dose curve; in most records, active means well fitted curve in the direction sought with a large enough effect; inconclusive means small, poorly fitted or top-dose-only effect, or another doubt; inactive means no such curve, though single readings can be large; an effect the other way counts as inactive or inconclusive.

SMILES	JMJD2E inh	HTT cytoprotect	Coupling enz	RGS12 GoLoco inh	VDR inhibitor	HttQ103 aggreg
O=C(Nc1nc(COc2ccccc2)cs1)C12CC3CC(CC(C3)C1)C2	1%	-125%	-4	0%	2%	11µM*
O=P(O)(O)CP(=O)(O)O	0.35µM*	-1%[10 µM]	3	-4%	0%	-4%
CCCCN(C(=O)c1ccc(-c2ccc(Cl)cc2)o1)c1c(N)n(CCCC)c(=O)[nH]c1=O	.	.	.	.	71µM*	.
CC1CCN(S(=O)(=O)c2ccc3c(c2)N(CC(=O)NC(C)C)C(=O)CO3)CC1	.	.	.	.	8%	.
COc1cc(C(=O)ON=C2C(C)=CC(=O)C=C2C)cc(OC)c1OC	5%	0%	-24	-9%	89µM*	?
CCOC(=O)c1cc2c(=O)n3ccccc3nc2n(CCOC)c1=NC(=O)c1c(-c2ccccc2Cl)noc1C	.	.	.	.	-3%	.
Cn1cc(C2=C(c3ccc(Cl)cc3Cl)C(=O)NC2=O)c2ccccc21	2%	32µM*!	-10	57%	-4%	.
N#Cc1cccc(-c2nc3cnc(N4CCOCC4)nc3n(C3CC3)c2=O)c1	.	-37%	3	3.2µM*	6%	.
NC(N)=N/N=C/c1cc([N+](=O)[O-])ccc1O	3%	-3%[10 µM]	4	1%	-21%	4%
Cn1c(Cc2cccs2)nnc1SCC(=O)Nc1ccc(F)cc1F	.	.	.	.	3%	.
CCCCCCCC/C=C\CCCCCCCC(N)=O	4%	-42%	3	22µM*!	-2%	.
CCN(CC)C(=O)c1oc2ccc(S(=O)(=O)N3CCCCCC3)cc2c1C	5%	3%	-1	-3%	-2%	10µM*
COc1ccc([C@@H]2CC(=O)c3c(O)cc(O[C@@H]4O[C@@H](CO[C@@H]5O[C@@H](C)[C@@H](O)[C@@H](O)[C@H]5O)[C@@H](O)[C@@H](O)[C@H]4O)cc3O2)cc1O	.	2%	.	.	.	.
O=C(COc1cccnc1[N+](=O)[O-])c1ccc(Cl)s1	14µM*	-5%[10 µM]	-30	73%	50µM*	2%[9.22 µM]
COc1cc2ccccc2cc1C(=O)Nc1ccc(Cc2ccncc2)cc1	?	-77%	-5	11%	12%	10µM*
O=C1[C@@H]2[C@@H]3C=C[C@H]([C@@H]2C(=O)N1CN1CCSCC1)[C@@H]1[C@@H]2C(=O)N(CN4CCSCC4)C(=O)[C@@H]2[C@H]31	.	-21%[10 µM]	.	.	.	.
Oc1c(C(c2ccc(Cl)cc2)N2CCCC2)cc(Cl)c2cccnc12 (centres undefined)	?	-104%	-7	9%	-25%	?
COc1ccc(NC(=O)Nc2nnc(-c3ccncc3)s2)cc1	?	-23%	-2	13%	0%	20µM*
O=C(Nc1ccccc1C(=O)Nc1ccccn1)c1cc(F)c(F)cc1Cl	.	.	1	.	-17%	.
COCc1cc([C@@H]2C[C@H]3CN(c4ccccc4)C(=O)[C@]34CCCN24)ccc1OC	0%	-134%	-13	40%	12%	32µM*
CCn1nc(C)cc1C(=O)Sc1ccc(Cl)cc1Cl	-4%	-16%[10 µM]	1	-3%	79µM*	-8%[9.22 µM]
Nc1ncnc2c1c(I)cn2C1OC(CO)C(O)C1O (centres undefined)	0%	-62%	-1	25µM*!	3%	.
Fc1ccc2[nH]c3c(N4CCc5ccccc5C4)ncnc3c2c1	?	7%[10 µM]	3	9%	-9%	3%[9.22 µM]
Cc1cccc(N2CCN(C(=O)Cn3nc(C)c4sc5ccccc5c4c3=O)CC2)c1C	.	.	.	.	11%	.
Cc1ccc(-n2cc(C(=O)c3cc(Cl)ccc3O)cc(C#N)c2=O)cc1	?	19%[10 µM]	-2	14%	-14%	13µM*
SMILES	JMJD2E inh	HTT cytoprotect	Coupling enz	RGS12 GoLoco inh	VDR inhibitor	HttQ103 aggreg
COc1cccc(/C=N/n2c(C)nc3ccccc32)c1OC	-5%	-31%[10 µM]	-1	6%	-2%	13µM*
O=C(O)c1ccc(/C=C2\SC(=Nc3ccccc3)N(c3ccccc3)C2=O)cc1	14%	13µM*	21	1%	-28%	-31%
O=C(Cc1coc2cc(O)ccc12)N1CCN(S(=O)(=O)c2ccc(Br)cc2)CC1	.	.	.	.	8%	.
Cc1ccc(-c2nc(CC(=O)Nc3cccc(S(=O)(=O)NC4=NCCC4)c3)cs2)cc1	.	.	.	.	3%	.
CN(C)C(=O)c1ccc(-c2nccc(NCc3ccccc3)n2)cc1	.	-24%	1	33%	?	.
CCCCC1=CC2=C(OC(C)=O)C(=O)C(C)(OC(=O)CC)C(=O)C2=CO1 (centres undefined)	-5%	-20%	0	9%	?	.
CCOC(=O)c1c(SCCN2CCCC2)n(-c2ccccc2)c(=S)n(-c2ccccc2)c1=O	.	.	.	.	71µM*	.
COc1ccccc1N1CCN(Cc2ccc(O)c3ncccc23)CC1	1%	-77%[10 µM]	-21	-5%	24%	1.1µM*
Cc1cc(C)c2[nH]c(=O)c(C(c3nnnn3C(C)(C)C)N(Cc3ccco3)CC3CCCO3)cc2c1 (centres undefined)	-8%	-8%	-40*	14%	9%	8%
CC(C)C[C@@H](NC(=O)C1CCC(CNC(=O)[C@H](Cc2ccccc2)NC(=O)OC(C)(C)C)CC1)C(=O)O (some centres undefined)	.	.	1	.	-4%	.
CCOC(=O)CCc1c(C)c2cc3c(c(C)c2oc1=O)OCN(CCc1ccccc1OC)C3	.	.	.	.	-2%	.
COc1ccccc1NC(=O)C(C)OC(=O)C1COc2ccccc2O1 (centres undefined)	.	.	.	.	-3%	.
CCN(CC)c1ccc(NC(=O)COC(=O)c2cccs2)cc1	0%	-45%	0	2µM*	-6%	10%
Fc1ccccc1C1CC(c2ccco2)=Nc2ccccc2S1 (centres undefined)	28µM*	-1%[10 µM]	5	2%	79µM*	40%[9.22 µM]
CCc1cc(C(=O)NCc2ccccc2)no1	.	.	.	.	5%	.
COc1ccc(-n2c(-c3ccc(Cl)cc3)c[n+]3c2CCc2ccccc2-3)cc1	0%	-68%	3	-5%	-6%	13µM*
Cc1ccc(C(=O)Nc2ccccn2)cc1S(=O)(=O)N1CCOCC1	.	.	.	.	3%	.
NC(=O)c1cc([N+](=O)[O-])c(Cl)cc1NCc1cccnc1	.	.	.	.	-12%	.
O=c1nc(/C=C/c2ccccc2C(F)(F)F)cc(C(F)(F)F)[nH]1	.	.	-6	.	32µM*	.
O=C1CN(S(=O)(=O)c2cccc(Cl)c2Cl)c2ccccc2N1	.	.	-7	.	2%	.
Cc1ccc(NS(=O)(=O)c2ccc(C(=O)N3CCN(c4ncccn4)CC3)cc2)cc1	?	-92%	8	8%	10%	2.5µM*
CCC(Sc1nnc(-c2ccc(OC)c(OC)c2)c(-c2ccc(OC)c(OC)c2)n1)C(=O)NC1CCCC1 (centres undefined)	.	.	.	.	7%	.
C=CCn1c(SCC#N)nc2c(c1=O)C(C)(C)Cc1ccccc1-2	-3%	-12%[10 µM]	6	4%	20%	10µM*
CCOC(=O)C1CCCN(C(=O)Cn2ncc3c([nH]c4ccccc43)c2=O)C1 (centres undefined)	.	.	-4	.	-3%	.
